Structures can show the parent of a compound that is named as a salt. ± gives the standard error. About 75 (6%) of roughly 1,300 compounds showed an effect of 50% or more. The entries come from a sample that favours strong results as a whole.
Test system: Trichoderma virens ATCC 9645
Experiment: growth yield (OD600) relative to untreated control; higher = less growth inhibition
Details: compound concentration: 100 uM
Procedure, shortened: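 Library compounds (100 μM final), with or without a co-applied biocide (200 ng ml^−1), were added to 100 μl aliquots of Trichoderma virens ATCC 9645 spores at 15,000 spores ml^−1 in potato dextrose broth. Cultures were grown at 30 °C in 96-well plates, and OD600 was measured at 40 h and 72 h. Each growth value is a mean of duplicate screens, expressed relative to the control with neither agent.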

Structure (SMILES)	growth yield (40 h)	growth yield (72 h)
O=C(CCCCC(=O)Nc1c(I)cc(I)c(C(=O)O)c1I)Nc1c(I)cc(I)c(C(=O)O)c1I [Iodipamide]	103 ± 1.1%	101.6 ± 0.32%
CCCCOc1ccc(CC(=O)NO)cc1 [Bufexamac]	94.2 ± 1.1%	88.1 ± 2.9%
COc1ccc(-c2cc(=S)ss2)cc1 [Anethole-trithione]	76.4 ± 9.1%	77.5 ± 7.2%
N=C(NCCCCCCNC(=N)NC(=N)Nc1ccc(Cl)cc1)NC(=N)Nc1ccc(Cl)cc1 [Chlorhexidine]	2.7 ± 1.4%	2.31 ± 0.84%
CC(=O)N(CC(O)CO)c1c(I)c(C(=O)NCC(O)CO)c(I)c(C(=O)NCC(O)CO)c1I (configuration not stated) [Iohexol]	103 ± 1.3%	106 ± 1.1%
COc1c2occc2c(OC)c2c(=O)cc(C)oc12 [Khellin]	97.7 ± 1.8%	95.1 ± 5.1%
Clc1ccc(COC(Cn2ccnc2)c2ccc(Cl)cc2Cl)c(Cl)c1 (stereo not drawn) [Miconazole]	1.43 ± 1.1%	1.47 ± 0.63%
CN(C)CCCO[C@@H]1[C@H]2OC(C)(C)O[C@H]2O[C@@H]1[C@H](O)CO [Amiprilose hydrochloride]	100.5 ± 0.79%	101.6 ± 0.73%
CC=CC1=C(C(=O)O)N2C(=O)[C@@H](NC(=O)[C@H](N)c3ccc(O)cc3)[C@H]2SC1 [Cefprozil]	100 ± 1.4%	92.7 ± 3.1%
Cc1cc(N)c2ccccc2[n+]1CCCCCCCCCC[n+]1c(C)cc(N)c2ccccc21 [Dequalinium dichloride]	2.54 ± 1.6%	2.2 ± 1.4%
N=C(N)NCc1cccc(I)c1 [Iobenguane sulfate]	105 ± 1.9%	106 ± 1.1%
CN(C/C=C/c1ccccc1)Cc1cccc2ccccc12 [Naftifine hydrochloride]	15.6 ± 1.6%	55.5 ± 4.3%
COc1ccc(CN(CCN(C)C)c2ccccn2)cc1 [Pyrilamine maleate]	101 ± 1.1%	103 ± 1.5%
CC(=O)N[C@@H](CC(C)C)C(=O)O [N-Acetyl-L-leucine]	103 ± 3%	103 ± 2.7%
CCCOc1ccc2[nH]c(NC(=O)OC)nc2c1 [Oxibendazol]	16.4 ± 3.6%	74.6 ± 3.5%
CC1(C)O[C@@H]2C[C@H]3[C@@H]4C[C@H](F)C5=CC(=O)C=C[C@]5(C)[C@H]4[C@@H](O)C[C@]3(C)[C@]2(C(=O)CO)O1 [Flunisolide]	100.5 ± 0.48%	96.5 ± 1.3%
C#C[C@]1(O)CC[C@H]2[C@@H]3CCC4=Cc5oncc5C[C@]4(C)[C@H]3CC[C@@]21C [Danazol]	83.39 ± 0.79%	87.15 ± 0.32%
Cc1cc(/C=C/c2ccc3cc(N(C)C)ccc3[n+]2C)c(C)n1-c1ccccc1 [Pyrvinium pamoate]	124 ± 20%	114 ± 12%
O=C1C(CC[S+]([O-])c2ccccc2)C(=O)N(c2ccccc2)N1c1ccccc1 (stereo not drawn) [Sulfinpyrazone]	102 ± 1.1%	106 ± 2.1%
CCC(=O)O[C@@H](O[P@](=O)(CCCCc1ccccc1)CC(=O)N1C[C@H](C2CCCCC2)C[C@H]1C(=O)O)C(C)C [Fosinopril]	109.8 ± 0.48%	103 ± 3.5%
C#Cc1cccc(Nc2ncnc3cc(OCCOC)c(OCCOC)cc23)c1 [Erlotinib]	108%	105%
CCOC(=O)C1=C(C)NC(C)=C(C(=O)OC)C1c1cccc(Cl)c1Cl (configuration not stated) [Felodipine]	92.8%	94.2%

Structure (SMILES)	growth yield (40 h)	growth yield (72 h)
Cc1cc(CC(=O)O)n(C)c1C(=O)c1ccc(Cl)cc1 [Zomepirac sodium salt]	93.7 ± 5.7%	88 ± 3.9%
C=CC[N@@+]12CC[C@@]34c5ccccc5N5/C=C6/[C@H]7C[C@H]8[C@@]9(CC[N@@+]8(CC=C)C/C7=C/CO)c7ccccc7N(/C=C(/[C@@H](C[C@@H]31)/C(=C\CO)C2)[C@H]54)[C@@H]69 [Alcuronium chloride]	66.1 ± 7.6%	65.8 ± 5.3%
CN(C)CCN(Cc1ccccc1)c1ccccn1 [Tripelennamine hydrochloride]	107 ± 1.4%	100 ± 1.6%
CC(C)CC(=O)N[C@H](C(=O)N[C@H](C(=O)N[C@@H](CC(C)C)[C@@H](O)CC(=O)N[C@@H](C)C(=O)N[C@@H](CC(C)C)[C@@H](O)CC(=O)O)C(C)C)C(C)C [Pepstatin A]	106 ± 5.4%	102 ± 7.8%
CN1CCN(CCCN2c3ccccc3Sc3ccc(S(=O)(=O)N(C)C)cc32)CC1 [Thioproperazine dimesylate]	64.5 ± 11%	90.7 ± 4.1%
COc1cc(C)nc(-n2nc(C)cc2OC)n1 [Epirizole]	111 ± 3.8%	109 ± 3.8%
CCOC(=O)[C@@](C)(N)Cc1ccc(O)c(O)c1 [Methyldopate hydrochloride]	104 ± 5.2%	97.85 ± 0.94%
CC1=C(CC(=O)O)c2cc(F)ccc2/C1=C\c1ccc([S+](C)[O-])cc1 (stereo not drawn) [Sulindac]	90.1 ± 1.1%	86.31 ± 0.73%
CN(C)[C@@H]1C(O)=C(C(=O)NCNCCCC[C@H](N)C(=O)O)C(=O)[C@@]2(O)C(O)=C3C(=O)c4c(O)cccc4[C@@](C)(O)[C@H]3C[C@@H]12 [Lymecycline]	82.1 ± 2.7%	73.83 ± 0.63%
COC(=O)C1=C(C)NC(C)=C(C(=O)OCC(C)C)C1c1ccccc1[N+](=O)[O-] (configuration not stated) [Nisoldipine]	25.6 ± 0.48%	23.9 ± 2.3%
CN(C)CCOC(=O)COc1ccc(Cl)cc1 [Meclofenoxate hydrochloride]	95.1 ± 2.1%	92.1 ± 3.6%
CC1=C(C(=O)O)N2C(=O)[C@@H](NC(=O)[C@H](N)c3ccc(O)cc3)[C@H]2SC1 [Cefadroxil]	104 ± 8.9%	106 ± 9.1%
CN(C)CCN1C(=O)c2ccccc2N(C)c2ccccc21 [Dibenzepine hydrochloride]	101 ± 1.8%	105 ± 3%
COC(=O)C1=C(C)NC(C)=C(C(=O)OCCN(C)Cc2ccccc2)C1c1cccc([N+](=O)[O-])c1 (configuration not stated) [Nicardipine hydrochloride]	89.4 ± 5.2%	114 ± 7.8%
CNC(C)CCC=C(C)C (configuration not stated) [Isometheptene mucate]	99.1 ± 3.8%	96.2 ± 4.3%
Cc1cc(C)nc(NS(=O)(=O)c2ccc(N)cc2)n1 [Sulfamethazine sodium salt]	106 ± 4.5%	101 ± 2.2%
Cc1cc2cc3c(C)cc(=O)oc3c(C)c2o1 [Trioxsalen]	42.1 ± 0.48%	73.7 ± 4.5%
CN1CCN(C2=Nc3cc(Cl)ccc3Nc3ccccc32)CC1 [Clozapine]	102 ± 2.4%	104.77 ± 0.1%
CCn1cc(C(=O)O)c(=O)c2cnc(N3CCCC3)nc21 [Piromidic acid]	90.5 ± 5.7%	92.1 ± 4%
CN(C)CCCN1c2ccccc2Sc2ccc(Cl)cc21 [Chlorpromazine hydrochloride]	68.8 ± 2.1%	86.52 ± 0.32%
N=C(N)c1ccc(OCCCCCOc2ccc(C(=N)N)cc2)cc1 [Pentamidine isethionate]	1.91 ± 0.95%	1.78 ± 0.52%
CN1CCN(CCCN2c3ccccc3Sc3ccc(Cl)cc32)CC1 [Prochlorperazine dimaleate]	31 ± 8.7%	108 ± 2.4%

Structure (SMILES)	growth yield (40 h)	growth yield (72 h)
CN(Cc1cc(Br)cc(Br)c1N)C1CCCCC1 [Bromhexine hydrochloride]	99 ± 1.1%	98.2 ± 1.9%
c1ccc2[nH]c(-c3cscn3)nc2c1 [Tiabendazole]	1.43 ± 1.4%	1.26 ± 1.3%
CC[N+](C)(CC)CCOC(=O)C1c2ccccc2Oc2ccccc21 [Methantheline bromide]	110 ± 1.8%	108 ± 1.3%
Cc1scc2c1N(C(=O)CN1CCN(C)CC1)c1ccccc1NC2=O [Telenzepine dihydrochloride]	99.75 ± 0.32%	103 ± 1.1%
Oc1c(Cl)cc(Cl)c(Cl)c1Cc1c(O)c(Cl)cc(Cl)c1Cl [Hexachlorophene]	25.3 ± 2.1%	98.9 ± 5.8%
O=C(O[C@@H]1C[C@@H]2C[C@H]3C[C@H](C1)N2CC3=O)c1c[nH]c2ccccc12 [Dolasetron mesilate]	106 ± 3.3%	104 ± 1.9%
CCN(CC)C(=S)SSC(=S)N(CC)CC [Disulfiram]	27.2 ± 17%	67.8 ± 12%
COc1ccccc1N1CCN(CC(O)COc2cccc3ccccc23)CC1 (configuration not stated) [Naftopidil dihydrochloride]	97.4 ± 1.1%	110.22 ± 0.1%
CN(C)CCOC(c1ccc(Cl)cc1)c1ccccn1 (configuration not stated) [Carbinoxamine maleate salt]	97.7 ± 4.3%	97.8 ± 2.6%
Nc1c2ccccc2nc2ccccc12 [Aminacrine]	98.64 ± 0.48%	96.9 ± 2.9%
CC(COc1ccccc1)N(CCCl)Cc1ccccc1 (configuration not stated) [Phenoxybenzamine hydrochloride]	104 ± 4.6%	103 ± 4.2%
CN(C)[C@@H]1C(O)=C(C(N)=O)C(=O)[C@@]2(O)C(O)=C3C(=O)c4c(O)cccc4[C@@](C)(O)[C@H]3C[C@@H]12 [Tetracycline hydrochloride]	95.9%	76.2 ± 15%
Nc1cc(N2CCCCC2)nc(N)[n+]1[O-] [Minoxidil]	104 ± 3.2%	102 ± 1.3%
CC/C(=C(\c1ccccc1)c1ccc(OCCN(C)C)cc1)c1ccccc1 [Tamoxifen citrate]	1.11 ± 0.48%	1.26 ± 0.21%
Cc1nnc(NS(=O)(=O)c2ccc(N)cc2)s1 [Sulfamethizole]	100.4 ± 0.32%	99.74 ± 0.1%
NC[C@H]1CC[C@H](C(=O)O)CC1 [Tranexamic acid]	99.75 ± 0.64%	102.2 ± 0.73%
CO[C@@]1(NC(=O)Cc2cccs2)C(=O)N2C(C(=O)O)=C(COC(N)=O)CS[C@@H]21 [Cefoxitin sodium salt]	94.4 ± 3.5%	94.8 ± 1.9%
CCC(C)n1ncn(-c2ccc(N3CCN(c4ccc(OCC5COC(Cn6cncn6)(c6ccc(Cl)cc6Cl)O5)cc4)CC3)cc2)c1=O (configuration not stated) [Itraconazole]	4.77 ± 2.2%	13.2%
CN(C)c1ccc(O)c2c1C[C@H]1C[C@H]3[C@H](N(C)C)C(O)=C(C(N)=O)C(=O)[C@@]3(O)C(O)=C1C2=O [Minocycline hydrochloride]	95.3 ± 0.64%	97.4 ± 2%
CCCCNc1ccc(C(=O)OCCN(C)C)cc1	99.752 ± 2.2e-14%	102 ± 3.4%
COc1ccc2[nH]cc(CCNC(C)=O)c2c1 [Melatonin]	101%	97.3%
CN1CCCN=C1/C=C/c1cccc(O)c1 [Oxantel pamoate]	93.4 ± 0.64%	99.8 ± 1.1%

— the supplement of paper PMC8007513
